Measured values reported in PubChem BioAssay AID782 (Emory University Molecular Libraries Screening Center, 2007).
In all, about 220,000 compounds went through this assay and about 800 (0.36%) were called active.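 The calls were made as follows: active = inhibition above about 30% (limit read from the data); inactive = the rest.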 The full list was thinned out, with actives kept by preference.

Target: Eukaryotic translation initiation factor 4E (Mus musculus) + Eukaryotic translation initiation factor 4 gamma 1 (Homo sapiens) (UniProt P63073+Q04637)
Sequence (P63073 whole entry, looked up, the tested form may be a part): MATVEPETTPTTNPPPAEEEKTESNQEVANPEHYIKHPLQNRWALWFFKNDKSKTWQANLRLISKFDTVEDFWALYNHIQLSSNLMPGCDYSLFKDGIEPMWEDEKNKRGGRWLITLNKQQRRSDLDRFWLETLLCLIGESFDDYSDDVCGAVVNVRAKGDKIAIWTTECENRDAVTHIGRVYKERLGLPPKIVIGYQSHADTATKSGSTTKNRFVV
Sequence (Q04637 whole entry, looked up, the tested form may be a part): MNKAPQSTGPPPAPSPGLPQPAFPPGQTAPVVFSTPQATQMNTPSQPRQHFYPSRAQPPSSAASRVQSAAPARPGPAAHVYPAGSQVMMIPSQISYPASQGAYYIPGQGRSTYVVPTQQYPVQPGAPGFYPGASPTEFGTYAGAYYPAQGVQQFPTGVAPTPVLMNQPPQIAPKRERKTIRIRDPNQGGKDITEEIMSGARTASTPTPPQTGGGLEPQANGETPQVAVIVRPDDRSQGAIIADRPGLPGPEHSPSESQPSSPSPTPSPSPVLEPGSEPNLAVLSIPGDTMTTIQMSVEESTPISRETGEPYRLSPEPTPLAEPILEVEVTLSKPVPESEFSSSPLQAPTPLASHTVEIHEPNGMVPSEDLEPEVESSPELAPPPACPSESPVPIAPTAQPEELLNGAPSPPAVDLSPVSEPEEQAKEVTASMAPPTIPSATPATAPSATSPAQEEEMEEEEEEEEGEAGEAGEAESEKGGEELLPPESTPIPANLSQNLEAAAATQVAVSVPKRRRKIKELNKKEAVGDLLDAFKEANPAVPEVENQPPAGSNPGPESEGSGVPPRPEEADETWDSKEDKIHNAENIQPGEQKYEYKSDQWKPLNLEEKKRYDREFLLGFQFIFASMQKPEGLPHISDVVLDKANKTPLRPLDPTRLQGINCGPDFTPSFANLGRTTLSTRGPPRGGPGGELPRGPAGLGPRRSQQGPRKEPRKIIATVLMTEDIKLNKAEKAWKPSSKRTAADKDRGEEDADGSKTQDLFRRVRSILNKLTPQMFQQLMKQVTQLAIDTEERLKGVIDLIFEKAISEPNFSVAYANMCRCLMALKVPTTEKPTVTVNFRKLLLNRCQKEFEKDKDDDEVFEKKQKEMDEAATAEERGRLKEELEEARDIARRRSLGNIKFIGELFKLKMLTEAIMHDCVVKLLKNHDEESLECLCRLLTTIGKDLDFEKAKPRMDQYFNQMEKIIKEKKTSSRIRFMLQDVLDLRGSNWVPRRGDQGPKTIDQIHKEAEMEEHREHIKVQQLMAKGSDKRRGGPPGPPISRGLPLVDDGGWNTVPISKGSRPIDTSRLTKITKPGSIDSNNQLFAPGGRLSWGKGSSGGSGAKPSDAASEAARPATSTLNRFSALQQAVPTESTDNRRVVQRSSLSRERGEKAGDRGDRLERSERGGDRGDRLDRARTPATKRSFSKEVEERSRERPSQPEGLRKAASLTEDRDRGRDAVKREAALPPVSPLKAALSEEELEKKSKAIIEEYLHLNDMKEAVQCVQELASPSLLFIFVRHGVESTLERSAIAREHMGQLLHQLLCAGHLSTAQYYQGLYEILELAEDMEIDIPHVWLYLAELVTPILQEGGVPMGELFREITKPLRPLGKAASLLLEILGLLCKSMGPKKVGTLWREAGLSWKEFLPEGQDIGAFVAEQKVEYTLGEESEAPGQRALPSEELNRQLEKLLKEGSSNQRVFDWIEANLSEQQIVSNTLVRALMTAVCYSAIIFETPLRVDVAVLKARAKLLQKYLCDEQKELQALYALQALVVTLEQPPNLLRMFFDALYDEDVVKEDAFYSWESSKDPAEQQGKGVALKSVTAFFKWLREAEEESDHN
Assay: blockers of eIF4G binding by eIF4E – biochemical, uHTS, TR-FRET, eIF4GI fragment, primary screen (AID 782);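 also: 0% = full FRET control wells and 100% = background wells lacking eIF4GI fragment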
Conditions: TR-FRET eIF4E-eIF4GI(517-606) binding, 2 h; at 21.7 µM; hits give high values

Row | SMILES | inhibition
1 | Oc1c(Cl)cc(Cl)c(Cl)c1Cc1c(O)c(Cl)cc(Cl)c1Cl | 46.2% (active)
2 | O=C(COC(=O)/C=C/c1ccc(S(=O)(=O)N2CCCCCC2)cc1)NCc1ccccc1Cl | 2.41% (inactive)
3 | CC(=O)Nc1cccc(/C(C)=N/NC(=O)c2c(-c3ccccc3Cl)noc2C)c1 | 1.91% (inactive)
4 | Cc1nn(CC(=O)N/N=C/c2ccc(F)cc2)c(C)c1[N+](=O)[O-] | 10.1% (inactive)
5 | Cc1cc2nc3c(=O)n(Cc4ccccc4)c(=O)[nH]c3nc2cc1N | 7.59% (inactive)
6 | O=C(C1CCCN1S(=O)(=O)c1ccc(Br)cc1)N1CCOCC1 (stereo not given) | -1.1% (inactive)
7 | Clc1ccc(-c2nc3ccccn3c2CN2CCSCC2)cc1 | 3.32% (inactive)
8 | Brc1ccc(-c2noc(-c3ccccc3)n2)o1 | 3.6% (inactive)
9 | C=C1CCN([C@H](C(=O)NCc2cc(OC)c(OC)c(OC)c2)C(C)C)S(=O)(=O)c2ccccc21 | -2.58% (inactive)
10 | Cc1ccc(NC(=S)NC(NC(=O)Cc2cccc3ccccc23)C(Cl)(Cl)Cl)cc1 (stereo not given) | -28% (inactive)
11 | O=C(NCc1ccccn1)c1ccc2nc(-c3ccco3)c(-c3ccco3)nc2c1 | 2.59% (inactive)
12 | Cc1ccc(C)c(SCc2nc3sc(C(=O)O)c(C)c3c(=O)[nH]2)c1 | -9.58% (inactive)
13 | O=C(Cc1ccccc1)NCC1OCCc2ccccc21 (stereo not given) | -5.93% (inactive)
14 | O=S(=O)(Cc1noc(-c2ccc(OC(F)(F)F)cc2)n1)c1ccc(F)cc1 | -0.8% (inactive)
15 | O=C1C(Cc2ccc(O)cc2)NC(=S)N1Cc1ccccc1 (stereo not given) | 4.64% (inactive)
16 | Cc1ccc(N(C(=O)c2ccc(CN3CCOCC3)o2)C(C(=O)NCCC(C)C)c2cccs2)c(C)c1 (stereo not given) | 3.08% (inactive)
17 | O=C(Nc1ccc(-c2csc(Nc3cccc(C(F)(F)F)c3)n2)cc1)c1cccc(C(F)(F)F)c1 | -4.77% (inactive)
18 | CCCn1c(SCC(=O)Nc2cccc(C(=O)OCC)c2)nnc1-c1ccoc1C | -5.54% (inactive)
19 | CCC(C)(C)NC(=O)CN(C(=O)C(=O)Nc1ccc2c(c1)OCCO2)C(C)(C)CC | 1.1% (inactive)
20 | CC(Nc1nc(N2CCN(CCO)CC2)nc2ccccc12)c1ccccc1 (stereo not given) | 1.5% (inactive)
21 | CC(=O)Nc1ccc(/C=N/Nc2ccc(C(=O)c3c(C)cc4ccccn34)cc2[N+](=O)[O-])cc1 | 63.9% (active)
22 | Cn1c(CNC(=O)c2ccccc2F)nnc1SCc1ccc(F)cc1 | 15.6% (inactive)
23 | CC(C)N(C(=O)c1ccc(-c2ccccc2F)cc1)C(C)C | 6.78% (inactive)
24 | CSc1nc(C)nc(C2CC2)c1C#N | -3.41% (inactive)
25 | COC(=O)Nc1ncc(CN2CCCCC2)s1 | 1.52% (inactive)
26 | COC(=O)c1sc2[nH]c(=S)n(N)c(=O)c2c1C | -5.75% (inactive)
27 | CCCCNC(=O)N1CCN(S(C)(=O)=O)CC1 | 2.45% (inactive)

Row | SMILES | inhibition
28 | O=[N+]([O-])c1cc(Cl)cc(/C=N/NC(=S)Nc2cc(S(=O)(=O)N3CCOCC3)ccc2Cl)c1O | 37.9% (active)
29 | Cc1cccc2cc3c(N)c(C(=O)N4CCCc5ccccc54)sc3nc12 | -0.81% (inactive)
30 | C/C(Cn1nnc2ccccc21)=N\OC(=O)c1cc(F)c(F)cc1Cl | -2.84% (inactive)
31 | COC(=O)c1cc(NC(=O)c2cc(C(C)(C)C)nn2Cc2cccc(C)c2)ccc1N1CCOCC1 | -1.37% (inactive)
32 | O=C1c2ccccc2C(O)N1Cc1ccccc1 (stereo not given) | -4.18% (inactive)
33 | Cc1ccc(N2C(=O)c3ccccc3C2(O)c2ncc[nH]2)cc1 (stereo not given) | 55.4% (active)
34 | CCNC(=S)N1CCN(CCN=CC2=C(O)CC(C)(C)CC2=O)CC1 | 2.72% (inactive)
35 | CC(=O)c1c(Nc2ccccc2)sc(C(=O)c2ccccc2)c1C | 0.53% (inactive)
36 | O=C(CSc1nnc(-c2ccc([N+](=O)[O-])cc2)o1)Nc1ccccn1 | -0.57% (inactive)
37 | COc1ccc(NC(=O)COc2ccc(C(=O)OCC(=O)N(C)C3CCS(=O)(=O)C3)cc2OC)cc1 (stereo not given) | -0.66% (inactive)
38 | Cc1ccc(NC(=O)Nc2cc(-c3ccccc3)nn2C)cc1Cl | 1.28% (inactive)
39 | Nc1ccc2nc3c(=O)[nH]c(=S)[nH]c3nc2c1 | 55.7% (active)
40 | Cc1ccc(NC(=O)/C(=C\c2ccccc2)NC(=O)c2ccco2)cc1 | -2.75% (inactive)
41 | COc1ccc([C@H]2[C@H](C(C)=O)N3N=Cc4ccccc4C3C23C(=O)OC(C)(C)OC3=O)cc1 (stereo not given in full) | 34.6% (active)
42 | CCOC(=O)CNC(=O)/C(=C\c1ccc(F)cc1)NC(=O)c1ccccc1 | 0.01% (inactive)
43 | Cc1ccc(S(=O)(=O)NNC(=S)NC(C)(C)C)cc1 | 2.84% (inactive)
44 | O=C(c1ccc(Br)o1)N(c1ccccn1)C1CCCCC1 | 1.85% (inactive)
45 | O=c1cc(O)nc(SCc2ccccc2Cl)[nH]1 | -11.7% (inactive)
46 | COC(=O)Cc1csc(/N=C/c2c(O)n(-c3cccc(C(F)(F)F)c3)c(=O)c3ccccc23)n1 | 1.31% (inactive)
47 | O=c1[nH]nc(CSCc2ccccc2Cl)[nH]1 | 37.7% (active)
48 | O=C(OCC(=O)c1c[nH]c2ccccc12)c1cccc(O)c1 | 49.4% (active)
49 | COc1ccc(NC(=O)c2oc3ccc(S(=O)(=O)N4CCOCC4)cc3c2C)cc1 | -0.4% (inactive)
50 | COC(=O)c1c(C)c(C)nc(N)c1C#N | -1.17% (inactive)
51 | CCOC(=O)c1c(N)sc2c1CCCC2=O | -0.22% (inactive)
52 | Cc1cc(C)cc(NC(=O)COC(=O)c2cc(C)oc2C)c1 | -0.87% (inactive)
53 | COc1ccc(/C=C/C(=O)Nc2ccc(C)cc2)cc1S(=O)(=O)N1CCOCC1 | -7.24% (inactive)
54 | C=C1C2C[C@H](O)C(C)(C)[C@@]2(O)[C@H](O)C[C@]23C[C@@](C)(O)[C@H](CC[C@H]12)[C@H]3O (stereo not given in full) | -4.67% (inactive)

Row | SMILES | inhibition
55 | CC(Sc1nnnn1C)C(=O)NC(=O)NC1CCCCC1 (stereo not given) | 3.38% (inactive)
56 | Cc1cc(Br)ccc1SCC(=O)OCC(=O)NCc1ccc2c(c1)OCO2 | 2.11% (inactive)
57 | COc1ccc(/C(N)=N/OC(=O)CCCc2ccccc2)cc1 | -2.25% (inactive)
58 | Cc1ccc(OCc2n[nH]c(=S)n2-c2ccc(C)cc2)cc1 | 0.42% (inactive)
59 | COc1ccccc1-n1ccnc1SCC(=O)NC(C)(C)C | -3.84% (inactive)
60 | COc1ccc(NC2=CC(=S)NC(C)(C)C2)cc1 | 0.37% (inactive)
61 | CCOC(=O)C1=NN(c2ccc(Cl)cc2)/C(=C/C2=NCCc3cc(OC)c(OC)cc32)S1 | 2.69% (inactive)
62 | CC(C)(C)c1ccc(/C=C2\SC(=O)N=C2N)cc1 | 2.64% (inactive)
63 | COc1ccc(-n2c(C)cc(C(=O)CN3C(=O)NC4(CCc5ccccc54)C3=O)c2C)cc1 (stereo not given) | -11% (inactive)
64 | CC1(C)CC(N(Cc2ccccc2)C(=O)Cc2ccccc2)CCO1 (stereo not given) | 1.78% (inactive)
65 | C=CCn1c(-c2ccc3[nH]c(C)c(C)c3c2)n[nH]c1=S | 31.9% (active)
66 | Oc1ccc(-c2nnc(Nc3ccccc3)c3ccccc23)cc1 | -1.27% (inactive)
67 | CCn1c(NC(=O)c2nn(C)cc2Br)nc2ccccc21 | 2.02% (inactive)
68 | Cc1ccc(N(C(=O)C(F)(F)F)C(C(=O)NC2CCCCC2)c2ccncc2)cc1C (stereo not given) | 4.58% (inactive)
69 | COC(=O)c1cc2occc2n1Cc1nc(-c2ccccc2C)oc1C | 4.23% (inactive)
70 | Cn1c(S(=O)(=O)O)nc2ccccc21 | 3.14% (inactive)
71 | C=C(C)C(=O)O[C@H]1C/C(C)=C\C(=O)/C=C(\C)[C@H](O)[C@@H]2OC(=O)C(=C)[C@@H]21 | 2.79% (inactive)
72 | O=C1c2cccc(OCC(=O)N3N=C(c4cccs4)CC3c3ccc(F)cc3)c2CCN1Cc1ccccc1 (stereo not given) | 11.7% (inactive)
73 | Fc1c(F)c(C(F)(F)F)c(F)c(F)c1N1CCN(c2ccc3nnc(C(F)(F)F)n3n2)CC1 | 35.1% [fluorescence artefact?] (active)
74 | O=C(CN1CCN(c2ccc(O)cc2)CC1)Nc1cc(S(=O)(=O)N2CCOCC2)ccc1Cl | 18.9% (inactive)
75 | Cc1ccc(S(=O)(=O)N2CCN(S(=O)(=O)N3CCOCC3)CC2)cc1 | 0.52% (inactive)
76 | COC(=O)[C@@H]1C[C@@]2(O)[C@@H](O)[C@@H](O)[C@@H](O)C[C@H]2N1Cc1ccc(C)s1 | 96% (active)
77 | Nc1nc(SCc2ccccc2Cl)n[nH]1 | -1.58% (inactive)
78 | C/C(CC(=O)Nc1ccc(C)cc1C)=N\NC(=O)C(C)C | -1.71% (inactive)
79 | Cc1cc(C)nc(Nc2n[nH]c(-c3ccccc3N)n2)n1 | 4.42% (inactive)
80 | COC(=O)[C@@H]1C[C@@]2(O)[C@H](O)[C@H](O)[C@H](O)C[C@H]2N1Cc1ccc(C(C)(C)C)cc1 | -5.29% (inactive)
